# Screening data from PubChem.
# Sampled rows, rich in hits. Any-hit rate of the full collection: about 21%.
# Pf growth 96h: P. falciparum growth inhibition at 96 hour, primary screen for plastid delayed-death inhibitors. P. falciparum luciferase reporter growth, 96 h. Potency, µM (top dose mostly 28.7 µM), inactives show top-dose activity change, negative = inhibition, actives largely listed as inhibitors. actives 6.9% (n = 320,000). AID 504834; note: potency is the fitted concentration of half-maximal effect; % is set by controls: 0 for no effect and ±100 for the full control effect
#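 96 h incubation, 37 C, 5% CO2, of luciferase-reporter P. falciparum-infected RBCs (2% hematocrit, 0.05% parasitemia final) with test compounds; endpoint luminescence.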
# Pf growth 48h: P. falciparum growth inhibition at 48 hours (one generation). P. falciparum luciferase growth in erythrocytes, 48 h. AID 504832. Potency, µM (top dose mostly 28.7 µM), for the others: at the highest dose activity change, negative = inhibition, hits mostly inhibitors. actives 5.9% (n = 310,000); note: potency is the fitted concentration of half-maximal effect; % is set by controls: 0 for no effect and ±100 for the full control effect
#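 Luciferase-expressing P. falciparum in infected erythrocytes (2% hematocrit, 0.1% parasitemia final) in RPMI 1640/0.5% Albumax were exposed to compound for 48 hours at 37 C, 5% CO2; growth read as luminescence.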
# CHX counter: affects cycloheximide protein synthesis inhibition readout, counter-screen; cell reporter, cycloheximide protein synthesis inhibition counterscreen; max response, %; actives 12% (n = 300,000); in the data active = max response mostly above about 13%, no sharp cut-off; inactive = mostly below about 14%; note: read at 38.3 µM for the half of the compounds with a filed dose; 0% is about no effect
# Shiga toxin inh: inhibitors of Shiga toxin in Vero cells. inhibition, % at 38.7 µM. Vero cells, Shiga toxin protein synthesis inhibition reporter. AID 2315. actives 9.2% (n = 290,000); in the data active = inhibition mostly above about 28%, no sharp cut-off; inactive = mostly below about 43%; note: 0% is about no effect
# NS1 function inh: blocks influenza NS1 protein function. Potency, µM (titrated, usually from 46.1 µM), for the others: top-dose activity, positive = more growth. actives 0.4% (n = 270,000). AID 2326; calls by dose curve; note: potency is the fitted concentration of half-maximal effect; actives are rising curves; nearly all actives have a fitted effect of over 50% in size
#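 Recovery from NS1-induced slow growth read by OD600 in budding yeast switched to galactose assay medium (pH 6.0, -URA) at 1:100 dilution. Compound 23 nl per well; the matching strain lacking NS1 serves as control.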
# Giardia FBPA inh: inhibitors of Giardia lamblia fructose-1,6-bisphosphate aldolase; Potency, µM (top dose mostly 59.6 µM), for the others: top-dose activity, negative = inhibition, usual class: inhibitors; purified Giardia FBPA; AID 2451; actives 0.71% (n = 290,000); A8B2U2; note: potency is the fitted concentration of half-maximal effect; % is set by controls: 0 for no effect and ±100 for the full control effect; nearly all actives have a fitted effect of over 55% in size
# Target sequence (A8B2U2 whole entry, looked up): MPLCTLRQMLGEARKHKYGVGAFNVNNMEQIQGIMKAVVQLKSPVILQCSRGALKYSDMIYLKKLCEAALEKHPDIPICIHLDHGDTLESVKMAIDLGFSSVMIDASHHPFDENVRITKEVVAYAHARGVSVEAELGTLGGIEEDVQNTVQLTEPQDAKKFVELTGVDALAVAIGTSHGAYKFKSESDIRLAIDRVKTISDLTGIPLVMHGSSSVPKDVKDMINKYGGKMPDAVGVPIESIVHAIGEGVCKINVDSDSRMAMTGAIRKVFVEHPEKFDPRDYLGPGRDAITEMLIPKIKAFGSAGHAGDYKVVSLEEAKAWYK
#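 40 nM FBPA preincubated 10 min at RT with compound (up to 57.5 uM final), then substrate plus GAPDH/TPI/NAD/arsenate coupling and diaphorase/resazurin added. Fluorescence read after 20 min at RT, 525/598 nm.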
# * marks the source's active call; other numbers are inactive results; i = inactive; ? = inconclusive; . = not tested or not shown; + = active, no number; [ ] = another dose, or the depositor's remark. Unless noted, calls come from the whole dose curve; as a rule, active = well fitted curve in the direction sought with a large enough effect; inconclusive = small, poorly fitted or top-dose-only effect, or another doubt; inactive = no such curve, though single readings can be large; an effect the other way counts as inactive or inconclusive.
SMILES,Pf growth 96h,Pf growth 48h,CHX counter,Shiga toxin inh,NS1 function inh,Giardia FBPA inh
CCOC(=O)C1(Cc2ccccc2C(F)(F)F)CCN(C2CCN(C(C)=O)CC2)CC1,?,9.3µM*,-4,-10,-2%,2%
COc1cccc(OC)c1C(=O)Nc1cccnc1,38%,?,-4,-11,.,0%
Cc1cc(NCc2ccccn2)n2nc(C)c(-c3ccc(Cl)cc3)c2n1,2.9µM*,1.7µM*,5,-13,-4%,-11%
COc1ccc(-c2noc(CCC(=O)NC3CCCCC3)n2)cc1,12µM*,25%,10,-7,-10%,0%
Cc1ccc(NC(=O)c2ccccc2NS(=O)(=O)c2ccc(F)cc2)cc1S(=O)(=O)N1CCCCC1,12µM*,13µM*,-1,-2,25%,5%
CCn1cc(C(=O)O)c(=O)c2cc(F)c(N3CCNCC3)cc21,1.6µM*,?,3,-9,-4%,14%
CSc1ccccc1NC(=O)c1cnc2scc(C)n2c1=O,10%,11%,25*,28*,-60%,-2%
CC(C)(C)NC(=O)c1ccc2c(c1)N(CC(=O)N1CCN(c3ccc(F)cc3)CC1)C(=O)C(C)(C)O2,.,10µM*,-5,-16,-7%,-5%
CC(C)C[C@@H](CC(=O)N[C@H](CC(=O)N[C@@H]1CCCC[C@H]1C(=O)N[C@H](CC(=O)N[C@@H](CCC(=O)O)CC(=O)O)Cc1c[nH]c2ccccc12)C(C)C)NC(=O)[C@@H]1CNCC[C@H]1N,.,.,.,.,.,-22%
COc1ccc(NC(=O)O/N=C/c2ccccc2)cc1,?,6%,40*,79*,-29%,-1%
CCc1ccc(/C=C2\SC(=S)N(CCCC(=O)Nc3ccccc3C(=O)O)C2=O)cc1,17µM*,-3%,-11,5,4%,.
COc1ccc(N2C(=O)N(Cc3ccc(C)cc3)c3ccccc3S2(=O)=O)cc1,?,?,7,9,.,-11%
CCN(C(=O)c1ccccc1F)c1nc(-c2ccc(OC)cc2)cs1,-23%,4%,44*,51*,16%,-6%
Cc1[nH]c(C)c(S(=O)(=O)NCc2ccc(F)cc2)c1C(=O)N1CCCC1,?,10%,-6,-2,-7%,.
COCCn1c(=O)c(-c2ccccc2)nc2cnc(Oc3ccc(OC)cc3)nc21,.,.,.,.,.,-10%
CN(C)c1nnnn1-c1ccc(OC(F)(F)F)cc1,0%,-15%,2,1,.,7%
CC(C(=O)O)c1ccc(-c2ccccc2)c(F)c1 (stereo not given),0%,6%,-2,7,-8%,29%
COC(=O)c1cnn(-c2cc(Oc3ccccc3)ncn2)c1N,66%,14%,23*,27,-1%,8%
CCOC(=O)CSc1nnc2c3ccccc3n(C)c2n1,?,12%,-1,12,-21%,11%
Cc1csc2nc(COC(=O)c3ccc(Cl)c([N+](=O)[O-])c3)cc(=O)n12,-10%,24%,.,.,.,.
COc1ccc(NC(=S)Nc2ccc(OCc3ccccc3)cc2)cc1OC,82%,8%,15,16,15%,1%
COc1ccc(/C=C/C(=O)NCCc2nc3ccccc3[nH]2)cc1,?,?,16*,20,14%,-2%
O=S(=O)(Nc1ccc(O)c2ccccc12)c1cccs1,-17%,0%,-3,4,-41%,?
COc1ccc(Cl)cc1C(=O)Nc1ccc2nc3n(c(=O)c2c1)CCCC3,2.1µM*,?,0,14,-1%,7%
CCN(CCn1cccn1)C(=O)c1cccc(OC2CCN(S(C)(=O)=O)CC2)c1,10µM*,88%,-1,-4,10%,.
SMILES,Pf growth 96h,Pf growth 48h,CHX counter,Shiga toxin inh,NS1 function inh,Giardia FBPA inh
CC1(C)CCc2cc(-c3ccn(S(=O)(=O)c4ccccc4Cl)n3)ccc2O1,?,?,16*,38,-2%,-10%
Cc1c(NC(=O)c2ccccc2N(C)S(=O)(=O)c2ccccc2)c(=O)n(-c2ccccc2)n1C,.,6%,-3,-11,1%,2%
O=C(O)c1cccc(-c2nnn(Cc3ccccc3Cl)n2)c1,i,i,41*,96*,-8%,?
Cc1[nH]c(C)c(S(=O)(=O)NCCc2ccccc2)c1C(=O)N1CCCCC1,-1%,11%,10,-8,7%,.
O=[N+]([O-])c1cccc(S(=O)(=O)NCc2ccncc2)c1,50%,34%,-3,-10,11%,7%
COc1ccc(C2N(Cc3ccccc3)CCN2Cc2ccccc2)cc1[N+](=O)[O-],-16%,7%,-1,19,-4%,-1%
CC(C)N(C(=O)CSc1nnc(NC(=O)c2cccs2)s1)C(C)C,10µM*,?,-3,-8,2%,17%
Cc1occc1C(=O)N/N=C/C=C/c1ccccc1,8%,113%,41*,85,.,-20%
CCOc1ccccc1NC(=O)c1cc(C(=O)Nc2ccccc2OCC)cc(N2C(=O)CCC2=O)c1,?,-18%,-4,-15,-4%,1%
CS(=O)(=O)N(CC(=O)N1CCCCCC1)c1cc(Cl)ccc1Cl,?,-4%,-3,.,-7%,14%
COc1ccc(NC(=O)Nc2ccccc2SC)cc1,5.9µM*,239%,30*,105*,-8%,-12%
COCCN(C(=O)COC(=O)CSc1ccc2ccccc2c1)c1c(N)n(Cc2ccccc2)c(=O)[nH]c1=O,2%,?,.,.,.,.
C[C@@H]1CCCC(CC(=O)O)(CC(=O)O)C1,.,.,.,.,1%,.
Cn1cc([N+](=O)[O-])c(C(=O)NCC(=O)O)n1,-24%,-7%,2,-20,-7%,6%
CN(Cc1cc2ccccc2[nH]c1=O)S(C)(=O)=O,5%,12%,-3,17,2%,2%
COc1cc(/C=C2/SC(=S)N(Cc3ccccc3)C2=O)ccc1OCC(=O)O,-2%,0%,0,.,?,-5%
Cc1ccc(COc2ccc(/C=N/O)cc2)cc1,41%,130%,43*,87*,-18%,-2%
Cc1ccc(OCCn2cccn2)c(C)c1,51%,7%,-2,22,.,4%
Cc1cc(C)c2c(N=NN3CCCCC3)[nH]nc2n1,43%,22%,38*,41*,-38%,0%
O=C1c2ccccc2CN1c1ccccc1,4.1µM*,96%,38*,54*,-7%,0%
Brc1ccc(C=Nc2ccc(Nc3ccccc3)cc2)s1,13µM*,?,4,-9,?,-18%
